# Measured values taken from PubChem BioAssay (NCATS).
# Inconclusive results are not listed. Entries that show only a call come without a potency. Activity calls are given as the source filed them. The call rests on the fitted dose curve; in most records, active means well fitted curve in the direction sought with a large enough effect; inconclusive means small, poorly fitted or top-dose-only effect, or another doubt; inactive means no such curve, though single readings can be large; an effect the other way counts as inactive or inconclusive.
# Key:
# [1] = biological target: DNA repair nuclease/redox regulator APEX1 (Homo sapiens) (UniProt P27695); test: qHTS Validation Assay for Inhibitors of the Human Apurinic/apyrimidinic Endonuclease 1 (APE1) (AID 1705; further: potency means the concentration at half of the fitted maximal effect)
# Chain of DNA repair nuclease/redox regulator APEX1 (Homo sapiens) (P27695 whole entry, looked up): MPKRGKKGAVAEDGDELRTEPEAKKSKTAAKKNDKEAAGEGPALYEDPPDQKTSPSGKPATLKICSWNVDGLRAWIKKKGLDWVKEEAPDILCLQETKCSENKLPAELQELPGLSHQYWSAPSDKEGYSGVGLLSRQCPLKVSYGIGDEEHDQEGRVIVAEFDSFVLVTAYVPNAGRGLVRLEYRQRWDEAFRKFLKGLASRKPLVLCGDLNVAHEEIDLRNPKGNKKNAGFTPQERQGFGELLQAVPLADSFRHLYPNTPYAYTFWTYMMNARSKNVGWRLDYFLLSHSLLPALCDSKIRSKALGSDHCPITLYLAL
# Method in brief: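 Human APE1 was preincubated with compound for 15 min at room temperature, then 50 nM (final) THF-abasic double-stranded DNA substrate bearing 5'-TAMRA and 3'-BHQ-2 was added. Incision-driven fluorescence rise (ex 525/em 598 nm) was read kinetically.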
# [2] = qHTS for differential inhibitors of proliferation of Plasmodium falciparum line 7G8 (AID 1815);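 further: parasite growth measured after three days of incubation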; further: potency means the concentration at half of the fitted maximal effect
# [3] = qHTS for differential inhibitors of proliferation of Plasmodium falciparum line GB4 (AID 1816); conditions: Potency: Plasmodium falciparum GB4 proliferation inhibition;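 further: parasite growth measured after 72 h incubation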; further: potency means the concentration at half of the fitted maximal effect
# [4] = qHTS for differential inhibitors of proliferation of Plasmodium falciparum line 3D7 (AID 1876); further: potency means the concentration at half of the fitted maximal effect
# [5] = Counterscreen for APE1 Inhibitors: Fluorescent Dye Displacement Validation Assay (AID 1707)
# Method in brief: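 Reaction mixture of 250 nM Thiazole Orange and 50 nM double-stranded abasic-site DNA was dispensed, compounds were pin-transferred, and fluorescence was read at endpoint (480 nm ex, 540 nm em). Reduced fluorescence indicated dye displacement by DNA binding.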
# [6] = biological target: Endonuclease 4 (Escherichia coli (strain K12)) (UniProt P0A6C1); test: Counterscreen for APE1 Inhibitors: qHTS Validation Assay for Inhibitors of Endonuclease IV (AID 1708)
# Method in brief: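 Read-out: fluorescence rise (ex 525/em 598 nm) from incision of a TAMRA/BHQ-2 double-stranded THF abasic-site substrate (50 nM), measured kinetically; third-minus-first read difference gave reaction progress. Enzyme 2 nM.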
# [7] = biological target: alpha-glucosidase (Oryza sativa, rice) (UniProt Q653V4); test: Counterscreen for Glucocerebrosidase Inhibitors: qHTS Assay for Rice alpha-Glucosidase at pH 5.0 (AID 997)
# Method in brief: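 Endpoint fluorogenic assay at pH 5.0: compounds (0.7 nM to 77 uM) titrated against 4 nM rice enzyme and 400 uM 4-MU-alpha-glucoside for 20 min at room temperature; NaOH/glycine stop, read ex 365/em 440 nm, Hill-fitted AC50.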
SMILES,Potency [1],Potency [2],Potency [3],Potency [4],Potency [5],Potency [6],outcome [7]
NC(=O)c1cc[n+](CC2=C(C(=O)O)N3C(=O)[C@@H](NC(=O)[C@@H](c4ccccc4)S(=O)(=O)[O-])[C@H]3SC2)cc1,14.1 µM (active),inactive,inactive,inactive,,,
NC(N)=N[C@@H](CCC(=O)O)C(=O)O,,inactive,inactive,inactive,inactive,inactive,
NC(=Nc1ccccc1)NC(=O)c1nc(Cl)c(N)nc1N,inactive,8.91 µM (active),12.6 µM (active),3.55 µM (active),inactive,,inactive
O=C(O)c1ccccc1Nc1cccc(OCc2ccc3ccccc3n2)c1,inactive,,,inactive,inactive,inactive,inactive
O=C(N[C@@H](Cc1ccccc1)C(=O)CCl)OCc1ccccc1,,8.91 µM (active),10 µM (active),11.2 µM (active),,,inactive
CC#CCOC(=O)c1c(C)nc2sc3c(c2c1N)CCC(O)C3 (configuration not stated),inactive,,,11.2 µM (active),inactive,inactive,
C/C(=C\c1ccc(C(=O)O)cc1)c1ccc2c(c1)C(C)(C)CCC2(C)C,inactive,,inactive,,inactive,,inactive
O=C1Cc2c([nH]c3ccc(Br)cc23)-c2ccccc2N1,inactive,8.91 µM (active),10 µM (active),11.2 µM (active),inactive,,inactive
N=C(N)c1ccc(OCCCCCOc2ccc(C(=N)N)cc2)cc1 (tested in a mixture with another compound),inactive,0.282 µM (active),0.251 µM (active),0.0891 µM (active),inactive,inactive,inactive
O=c1ccc2c(OCCCCc3ccccc3)c3ccoc3cc2o1,inactive,,11.2 µM (active),,inactive,,inactive
C[N+](C)(C)CC=O,inactive,inactive,inactive,inactive,inactive,inactive,inactive
CCCC(=O)NCCc1c2n(c3ccc(OC)cc13)CCCc1ccccc1-2,inactive,3.55 µM (active),11.2 µM (active),,inactive,,inactive
COc1ccc2c(c1)c(CC(=O)O)c(C)n2C(=O)c1ccccc1,inactive,inactive,inactive,inactive,inactive,inactive,inactive
[N-]=[N+]=Nc1ccc(C(=O)CSC[C@H](NC(=O)CC[C@H](N)C(=O)O)C(=O)NCC(=O)O)cc1,20 µM (active),inactive,,inactive,inactive,,
CC(C)(C)c1cc(/C=C(\C#N)C(N)=S)cc(C(C)(C)C)c1O,,7.94 µM (active),7.94 µM (active),4.47 µM (active),inactive,inactive,inactive
CCn1c(=O)[nH]c2cc(Cl)c(Cl)cc21,inactive,inactive,inactive,inactive,inactive,inactive,inactive
COc1ccc(NC(=O)c2ccc(-c3ccc(-c4noc(C)n4)cc3C)cc2)cc1N1CCN(C)CC1,inactive,4.47 µM (active),3.98 µM (active),2.82 µM (active),inactive,inactive,inactive
